Results from PubChem BioAssay AID1159580 (chemical genetic matrix, 2015).
Out of some 5,500 compounds screened, about 2,000 (36%) were called active. Another 18% or so got no clear call; they are omitted. No stated cut-off is given here; in the data, active means normalized growth mostly below about 0.91 (no sharp cut-off); inconclusive means no clear call, values can overlap the other calls; inactive means mostly above about 0.92. This is one part of the list.

Experiment: chemical genetic growth profiling, strain panel (AID 1159580);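 further: tested at 20 µM; growth read once vehicle control cultures reached saturation at 30 °C; 1 = growth at the plate median or of vehicle wells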
Conditions: S. cerevisiae deletion strains, growth OD

Measured: normalized growth

COC(=O)c1cnn(-c2c(Cl)cccc2Cl)c1C=C(C#N)C#N
inactive: locus YAR019C, strain CDC15, stronger effect = lower value 0.939 | locus YBL105C, strain PKC1, stronger effect = lower value 0.957 | locus YBR135W, strain CKS1, stronger effect = lower value 0.954 | locus YBR136W, strain MEC1, stronger effect = lower value 0.952 | locus YBR160W, strain CDC28, stronger effect = lower value 0.955 | locus YDL017W, strain CDC7, stronger effect = lower value 0.953 | locus YDL028C, strain MPS1, stronger effect = lower value 0.946 | locus YDL101C, strain DUN1, stronger effect = lower value 0.944 | locus YDL108W, strain KIN28, stronger effect = lower value 0.961 | locus YDL132W, strain cdc53, stronger effect = lower value 0.942 | locus YDL214C, strain PRR2, stronger effect = lower value 0.966 | locus YDR052C, strain DBF4, stronger effect = lower value 0.948 | locus YDR054C, strain cdc34, stronger effect = lower value 0.943 | locus YDR226W, strain ADK1, stronger effect = lower value 0.956 | locus YDR477W, strain SNF1, stronger effect = lower value 0.972 | locus YER123W, strain YCK3, stronger effect = lower value 0.954 | locus YER133W, strain GLC7, stronger effect = lower value 0.922 | locus YFL009W, strain cdc4, stronger effect = lower value 0.936 | locus YFL029C, strain CAK1, stronger effect = lower value 0.954 | locus YFR003C, strain YPI1, stronger effect = lower value 0.95 | locus YFR019W, strain FAB1, stronger effect = lower value 0.966 | locus YFR028C, strain CDC14, stronger effect = lower value 0.949 | locus YGR040W, strain KSS1, stronger effect = lower value 0.944 | locus YGR052W, strain FMP48, stronger effect = lower value 0.93 | locus YGR092W, strain DBF2, stronger effect = lower value 0.912 | locus YHR079C, strain IRE1, stronger effect = lower value 0.775 | locus YHR082C, strain KSP1, stronger effect = lower value 1.1 | locus YHR205W, strain SCH9, stronger effect = lower value 1 | locus YIL147C, strain SLN1, stronger effect = lower value 0.947 | locus YJL095W, strain BCK1, stronger effect = lower value 0.782 | locus YJL128C, strain PBS2, stronger effect = lower value 0.969 | locus YJL157C, strain FAR1, stronger effect = lower value 0.962 | locus YJR016C, strain ILV3, stronger effect = lower value 0.955 | locus YJR066W, strain TOR1 (second series), stronger effect = lower value 0.964 | locus YJR066W, strain TOR1, stronger effect = lower value 1.08 | locus YKL048C, strain ELM1, stronger effect = lower value 0.922 | locus YKL067W, strain YNK1, stronger effect = lower value 0.955 | locus YKL101W, strain HSL1, stronger effect = lower value 0.958 | locus YKL193C, strain SDS22, stronger effect = lower value 0.949 | locus YKL203C, strain TOR2, stronger effect = lower value 1.03 | locus YLR133W, strain CKI1, stronger effect = lower value 0.968 | locus YLR403W, strain SFP1, stronger effect = lower value 0.975 | locus YML070W, strain DAK1, stronger effect = lower value 0.961 | locus YMR001C, strain CDC5, stronger effect = lower value 0.953 | locus YMR205C, strain PFK2 (second series), stronger effect = lower value 0.975 | locus YMR277W, strain FCP1, stronger effect = lower value 0.949 | locus YNL006W, strain LST8, stronger effect = lower value 0.955 | locus YNL020C, strain ARK1, stronger effect = lower value 0.969 | locus YNL161W, strain CBK1, stronger effect = lower value 0.94 | locus YNL183C, strain NPR1, stronger effect = lower value 0.863 | locus YNL207W, strain RIO2, stronger effect = lower value 0.95 | locus YNL222W, strain SSU72, stronger effect = lower value 0.966 | locus YNL307C, strain MCK1 (second series), stronger effect = lower value 0.986 | locus YOL078W, strain AVO1, stronger effect = lower value 0.946 | locus YOL136C, strain PFK27, stronger effect = lower value 0.969 | locus YOR061W, strain CKA2, stronger effect = lower value 0.95 | locus YOR119C, strain RIO1, stronger effect = lower value 0.961 | locus YOR231W, strain MKK1, stronger effect = lower value 0.797 | locus YOR329C, strain SCD5, stronger effect = lower value 0.947 | locus YPL031C, strain PHO85, stronger effect = lower value 0.948 | locus YPL153C, strain RAD53, stronger effect = lower value 0.938 | locus YPL204W, strain HRR25, stronger effect = lower value 0.956 | locus YPL209C, strain IPL1, stronger effect = lower value 0.954 | locus YPR025C, strain CCL1, stronger effect = lower value 0.942 | locus YPR106W, strain ISR1, stronger effect = lower value 0.942 | locus YPR111W, strain DBF20, stronger effect = lower value 0.953 | strain NNK1, stronger effect = lower value 0.969 | strain TSCII, stronger effect = lower value 0.943
active: locus YLR113W, strain HOG1, stronger effect = lower value 0.748 | locus YPL256C, strain CLN2, stronger effect = lower value 0.781
